Data: the supplement of paper PMC11732987, “Enantioselective OTUD7B fragment discovery through chemoproteomics screening and high-throughput optimisation” (Communications Chemistry, 2025)

What was measured:
Assay in all cases: log2 ratio of Biotin-Ahx-Ub-VS probe labelling (fragment/DMSO); higher = less target engagement (more negative = stronger competition), active = hit call of the paper (q ≤ 0.05, log2 ratio ≤ -1)
Settings in all cases: compound concentration: 200 uM; treatment time: 3 h
[1] = molecular target: T1, OTUD6B (UniProt Q8N6M0)
T1 sequence (whole entry): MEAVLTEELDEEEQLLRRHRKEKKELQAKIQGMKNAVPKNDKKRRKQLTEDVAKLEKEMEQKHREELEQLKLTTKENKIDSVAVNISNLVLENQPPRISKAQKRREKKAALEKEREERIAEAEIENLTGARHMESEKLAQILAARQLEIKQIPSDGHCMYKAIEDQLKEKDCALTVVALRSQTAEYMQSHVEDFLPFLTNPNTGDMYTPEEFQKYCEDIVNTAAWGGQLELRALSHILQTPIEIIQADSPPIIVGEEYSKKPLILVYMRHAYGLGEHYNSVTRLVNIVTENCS
In short: (§1)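 HEK293T lysate, 495 µg per sample in Tris/CHAPS/IGEPAL buffer with protease inhibitors, was treated in triplicate with fragment at 200 µM or vehicle for 3 h and then with Biotin-Ahx-Ub-VS at 0.5 µM final for 1 h. Labelled DUBs were NeutrAvidin-enriched, digested with LysC and trypsin, and run by diaPASEF LC-MS/MS. Spectronaut label-free quantities were global-median-normalised, and values are average log2 fragment/vehicle ratios by unpaired t-test on proteins with ≥2 unique peptides.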

[2] = molecular target: T2, OTUD7B (UniProt Q6GQQ9)
T2 sequence (whole entry): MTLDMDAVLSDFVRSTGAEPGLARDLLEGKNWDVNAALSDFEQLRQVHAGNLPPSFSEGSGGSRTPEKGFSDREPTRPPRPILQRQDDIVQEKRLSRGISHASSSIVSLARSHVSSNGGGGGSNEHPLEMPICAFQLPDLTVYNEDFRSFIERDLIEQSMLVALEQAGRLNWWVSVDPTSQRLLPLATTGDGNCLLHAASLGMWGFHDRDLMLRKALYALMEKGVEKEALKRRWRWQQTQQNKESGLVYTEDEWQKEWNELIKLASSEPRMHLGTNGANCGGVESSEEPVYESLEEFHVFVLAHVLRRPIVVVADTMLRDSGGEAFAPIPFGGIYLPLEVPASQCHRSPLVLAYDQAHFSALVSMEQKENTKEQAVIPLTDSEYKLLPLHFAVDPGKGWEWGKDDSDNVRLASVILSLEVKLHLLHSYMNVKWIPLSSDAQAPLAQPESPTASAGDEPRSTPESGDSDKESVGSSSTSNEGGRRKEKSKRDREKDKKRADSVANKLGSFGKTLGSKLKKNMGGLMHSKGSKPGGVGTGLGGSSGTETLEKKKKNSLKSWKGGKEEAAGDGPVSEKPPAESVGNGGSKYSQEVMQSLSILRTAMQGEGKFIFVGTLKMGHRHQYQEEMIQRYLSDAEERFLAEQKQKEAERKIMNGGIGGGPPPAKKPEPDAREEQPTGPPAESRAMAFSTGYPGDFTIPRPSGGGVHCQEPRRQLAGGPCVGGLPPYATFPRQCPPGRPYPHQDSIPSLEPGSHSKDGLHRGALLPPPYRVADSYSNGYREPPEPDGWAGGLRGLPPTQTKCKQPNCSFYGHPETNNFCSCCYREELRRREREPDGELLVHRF
In short: as §1

[3] = molecular target: PRPF8 (UniProt Q6P2Q9)
In short: as §1

[4] = molecular target: T3, PSMD7 (UniProt P51665)
T3 sequence (whole entry): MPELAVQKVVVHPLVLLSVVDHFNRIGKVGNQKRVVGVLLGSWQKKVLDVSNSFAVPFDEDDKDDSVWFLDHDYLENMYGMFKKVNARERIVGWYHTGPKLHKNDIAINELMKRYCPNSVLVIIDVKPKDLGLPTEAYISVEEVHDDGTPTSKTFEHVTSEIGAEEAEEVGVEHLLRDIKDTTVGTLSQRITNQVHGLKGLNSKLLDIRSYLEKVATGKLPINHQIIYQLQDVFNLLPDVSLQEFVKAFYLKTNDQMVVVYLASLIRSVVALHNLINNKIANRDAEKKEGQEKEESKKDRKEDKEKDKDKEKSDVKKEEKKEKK
In short: as §1

[5] = molecular target: UCHL1 (UniProt P09936)
Sequence of UCHL1 (P09936 whole entry, looked up): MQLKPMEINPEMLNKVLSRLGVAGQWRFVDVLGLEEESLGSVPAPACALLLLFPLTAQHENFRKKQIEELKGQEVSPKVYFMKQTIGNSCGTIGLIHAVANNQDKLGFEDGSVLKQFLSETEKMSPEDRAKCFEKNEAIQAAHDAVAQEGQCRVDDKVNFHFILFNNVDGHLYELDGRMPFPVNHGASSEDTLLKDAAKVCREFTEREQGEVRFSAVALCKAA
In short: as §1

[6] = molecular target: T4, UCHL3 (UniProt P15374)
T4 sequence (whole entry): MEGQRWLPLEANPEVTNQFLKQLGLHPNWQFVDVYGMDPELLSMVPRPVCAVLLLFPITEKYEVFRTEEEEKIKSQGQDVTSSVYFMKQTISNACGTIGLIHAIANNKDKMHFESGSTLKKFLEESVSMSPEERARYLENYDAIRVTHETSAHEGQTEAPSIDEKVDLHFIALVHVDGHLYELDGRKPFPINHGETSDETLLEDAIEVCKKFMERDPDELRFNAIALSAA
In short: as §1

[7] = molecular target: T5, UCHL5 (UniProt Q9Y5K5)
T5 sequence (whole entry): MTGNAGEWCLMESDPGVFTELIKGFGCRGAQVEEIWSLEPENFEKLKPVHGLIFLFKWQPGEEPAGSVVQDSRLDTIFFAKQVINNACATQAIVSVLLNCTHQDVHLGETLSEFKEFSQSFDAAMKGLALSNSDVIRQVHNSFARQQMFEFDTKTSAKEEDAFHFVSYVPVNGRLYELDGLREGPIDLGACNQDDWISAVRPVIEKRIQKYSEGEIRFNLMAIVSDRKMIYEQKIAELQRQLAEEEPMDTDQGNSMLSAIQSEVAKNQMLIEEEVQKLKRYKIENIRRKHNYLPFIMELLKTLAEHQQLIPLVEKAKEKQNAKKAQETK
In short: as §1

[8] = molecular target: USP10 (UniProt Q14694)
Sequence of USP10 (Q14694 whole entry): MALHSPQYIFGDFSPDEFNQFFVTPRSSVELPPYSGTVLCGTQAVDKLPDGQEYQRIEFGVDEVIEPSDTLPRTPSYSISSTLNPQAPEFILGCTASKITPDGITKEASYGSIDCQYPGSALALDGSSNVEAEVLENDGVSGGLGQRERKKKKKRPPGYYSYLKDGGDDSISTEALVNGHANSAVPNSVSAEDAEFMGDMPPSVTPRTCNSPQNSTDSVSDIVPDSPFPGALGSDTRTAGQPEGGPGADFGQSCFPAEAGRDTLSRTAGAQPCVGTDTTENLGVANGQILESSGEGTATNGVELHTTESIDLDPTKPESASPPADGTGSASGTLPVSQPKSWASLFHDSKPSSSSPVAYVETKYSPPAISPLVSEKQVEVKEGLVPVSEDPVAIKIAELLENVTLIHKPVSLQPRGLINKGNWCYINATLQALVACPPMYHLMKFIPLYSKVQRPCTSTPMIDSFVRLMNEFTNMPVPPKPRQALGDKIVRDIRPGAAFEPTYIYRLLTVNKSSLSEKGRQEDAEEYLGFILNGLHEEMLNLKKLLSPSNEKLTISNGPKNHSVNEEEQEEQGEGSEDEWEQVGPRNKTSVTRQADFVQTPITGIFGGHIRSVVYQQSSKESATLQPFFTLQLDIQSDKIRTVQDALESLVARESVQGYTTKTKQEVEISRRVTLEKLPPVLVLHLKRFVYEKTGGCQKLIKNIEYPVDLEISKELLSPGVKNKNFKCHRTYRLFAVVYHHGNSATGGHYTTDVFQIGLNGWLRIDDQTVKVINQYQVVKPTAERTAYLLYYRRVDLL
In short: as §1

[9] = molecular target: T6, USP15 (UniProt Q9Y4E8)
T6 sequence (whole entry): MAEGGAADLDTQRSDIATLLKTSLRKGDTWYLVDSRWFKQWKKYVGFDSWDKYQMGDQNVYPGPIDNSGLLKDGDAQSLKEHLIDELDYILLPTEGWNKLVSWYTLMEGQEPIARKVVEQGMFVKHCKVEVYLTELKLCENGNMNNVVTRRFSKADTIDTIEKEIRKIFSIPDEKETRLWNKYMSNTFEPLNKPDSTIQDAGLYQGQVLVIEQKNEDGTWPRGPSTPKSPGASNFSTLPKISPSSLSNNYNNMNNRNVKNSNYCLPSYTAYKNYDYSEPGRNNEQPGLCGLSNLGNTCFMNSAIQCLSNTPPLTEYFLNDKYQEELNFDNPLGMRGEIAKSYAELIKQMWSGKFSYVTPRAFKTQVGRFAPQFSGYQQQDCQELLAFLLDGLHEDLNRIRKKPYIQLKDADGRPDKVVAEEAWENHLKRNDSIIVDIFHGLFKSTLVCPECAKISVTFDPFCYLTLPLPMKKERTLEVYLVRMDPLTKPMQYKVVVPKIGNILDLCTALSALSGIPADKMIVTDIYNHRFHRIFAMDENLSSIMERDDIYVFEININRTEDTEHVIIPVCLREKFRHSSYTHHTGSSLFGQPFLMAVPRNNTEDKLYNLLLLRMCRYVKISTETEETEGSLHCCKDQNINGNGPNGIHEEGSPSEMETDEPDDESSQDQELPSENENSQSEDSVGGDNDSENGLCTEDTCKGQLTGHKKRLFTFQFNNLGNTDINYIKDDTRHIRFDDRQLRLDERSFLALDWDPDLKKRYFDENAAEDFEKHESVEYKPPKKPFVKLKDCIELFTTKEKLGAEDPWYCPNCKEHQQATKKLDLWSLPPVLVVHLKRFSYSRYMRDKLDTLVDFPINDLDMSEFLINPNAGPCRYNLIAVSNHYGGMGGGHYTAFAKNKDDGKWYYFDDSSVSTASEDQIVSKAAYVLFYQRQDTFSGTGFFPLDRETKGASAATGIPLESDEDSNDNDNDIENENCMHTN
In short: as §1

[10] = molecular target: USP16 (UniProt Q9Y5T5)
Sequence of USP16 (Q9Y5T5 whole entry, looked up): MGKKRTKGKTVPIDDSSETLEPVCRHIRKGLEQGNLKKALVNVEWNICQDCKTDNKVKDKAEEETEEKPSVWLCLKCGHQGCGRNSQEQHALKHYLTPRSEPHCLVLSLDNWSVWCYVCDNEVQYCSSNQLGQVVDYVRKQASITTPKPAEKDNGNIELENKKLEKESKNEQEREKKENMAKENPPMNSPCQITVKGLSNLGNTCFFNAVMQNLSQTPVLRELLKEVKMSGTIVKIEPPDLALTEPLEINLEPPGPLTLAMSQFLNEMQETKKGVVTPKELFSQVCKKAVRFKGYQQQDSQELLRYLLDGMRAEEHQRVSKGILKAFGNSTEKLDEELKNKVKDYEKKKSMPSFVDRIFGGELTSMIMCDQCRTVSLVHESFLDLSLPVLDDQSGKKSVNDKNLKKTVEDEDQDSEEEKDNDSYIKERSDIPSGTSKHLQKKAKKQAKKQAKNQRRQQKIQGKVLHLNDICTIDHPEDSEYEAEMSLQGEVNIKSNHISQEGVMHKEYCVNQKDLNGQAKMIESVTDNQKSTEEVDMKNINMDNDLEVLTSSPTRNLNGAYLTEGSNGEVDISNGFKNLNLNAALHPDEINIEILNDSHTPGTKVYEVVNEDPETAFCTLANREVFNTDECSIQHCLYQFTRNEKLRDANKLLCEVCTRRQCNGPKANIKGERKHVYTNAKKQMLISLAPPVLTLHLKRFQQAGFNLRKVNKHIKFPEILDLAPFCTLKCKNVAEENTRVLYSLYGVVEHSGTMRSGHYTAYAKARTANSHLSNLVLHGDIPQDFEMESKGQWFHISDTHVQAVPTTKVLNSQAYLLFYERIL
In short: as §1

Measured: log2 ratio of Biotin-Ahx-Ub-VS probe labelling

Cl.O=C(CCl)N1CCN(Cc2ccccc2)CC1
inactive: [1] -0.117 | [2] -0.1 | [3] -0.0463 | [4] -0.259 | [5] -0.902 | [6] 0.47 | [7] -0.282 | [8] -0.119 | [9] -0.171 | [10] -0.587
